Reference: PubChem BioAssay (Tox21)
Several values for one entry are separate records, joined by “and”; a condition that tells them apart may be missing. Identical values can stand only once. Inconclusive results are not listed. The source holds several records for some structures; these can differ, active in one and inactive in another. Activity calls are given as the source filed them. Calls follow the shape of the dose curve; as a rule, active = well fitted curve in the direction sought with a large enough effect in the repeat runs; inconclusive = weak or mixed curves; inactive = no such curve, though single readings can be large; an effect the other way counts as inactive or inconclusive.

Assays:
[1] = Human pregnane X receptor (PXR) small molecule agonists, qHTS cell viability counter screen (AID 1346977); also: nearly all actives have a fitted effect of over 50% in size; also: potency is read from the fitted curve at half-maximal effect
Procedure, shortened: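 PXR-Luc HepG2 cells in medium with 5% charcoal-stripped FBS were pre-incubated 5hr, then exposed to compounds for 24hr at 37C. Viability was read in the same wells by CellTiter-Fluor fluorescence, reagent added after 23hr with a 1hr incubation.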

[2] = Caspase-3/7 induction in HepG2 cells by small molecules, qHTS assay (AID 1346978); also: nearly all actives have a fitted effect of over 15% in size; also: potency is read from the fitted curve at half-maximal effect
Procedure, shortened: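 Wild-type HepG2 cells (2,000/well) were settled 5 h at 37 C, 5% CO2, then exposed to compounds in DMSO for 17 h. Caspase-3/7 activity was read by luminescence 30 min after adding Caspase-Glo 3/7 reagent at room temperature.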

[3] = Caspase-3/7 induction in CHO-K1 cells by small molecules, qHTS cell viability counter screen (AID 1346979); also: nearly all actives have a fitted effect of over 35% in size; also: potency is read from the fitted curve at half-maximal effect
Procedure, shortened: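 Wild-type CHO-K1 cells were seeded at 1,500 per well, rested 5hr at 37 C, then exposed to compounds in DMSO. After 16hr, CellTiter-Fluor reagent was added and fluorescence read 1hr later as the viability measure.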

[4] = Caspase-3/7 induction in CHO-K1 cells by small molecules, qHTS assay (AID 1346980); also: nearly all actives have a fitted effect of over 15% in size
Procedure, shortened: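 Wild-type cells were seeded at 1,500 per well and settled 5 hr at 37 C, 5% CO2, then exposed to DMSO-dissolved compounds for 17 hr. Caspase-Glo 3/7 reagent was added, and luminescence was read after 30min at room temperature.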

[5] = Caspase-3/7 induction in HepG2 cells by small molecules, qHTS cell viability counter screen (AID 1346981); also: series mostly up to about 92 µM; nearly all actives have a fitted effect of over 30% in size
Procedure, shortened: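 Fluorescence read-out of live-cell protease activity (CellTiter-Fluor) after 1 hr with reagent. This was measured in the same wells as the caspase-3/7 luminescence, on HepG2 cells exposed to DMSO-dissolved compounds for 16 hr at 37 C.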

[6] = molecular target: Nuclear receptor subfamily 1 group I member 2 (Homo sapiens) (UniProt O75469); experiment: Human pregnane X receptor (PXR) small molecule agonists, qHTS assay (AID 1346982); also: nearly all actives have a fitted effect of over 35% in size; also: potency is read from the fitted curve at half-maximal effect
Chain of Nuclear receptor subfamily 1 group I member 2 (Homo sapiens) (O75469 whole entry, looked up): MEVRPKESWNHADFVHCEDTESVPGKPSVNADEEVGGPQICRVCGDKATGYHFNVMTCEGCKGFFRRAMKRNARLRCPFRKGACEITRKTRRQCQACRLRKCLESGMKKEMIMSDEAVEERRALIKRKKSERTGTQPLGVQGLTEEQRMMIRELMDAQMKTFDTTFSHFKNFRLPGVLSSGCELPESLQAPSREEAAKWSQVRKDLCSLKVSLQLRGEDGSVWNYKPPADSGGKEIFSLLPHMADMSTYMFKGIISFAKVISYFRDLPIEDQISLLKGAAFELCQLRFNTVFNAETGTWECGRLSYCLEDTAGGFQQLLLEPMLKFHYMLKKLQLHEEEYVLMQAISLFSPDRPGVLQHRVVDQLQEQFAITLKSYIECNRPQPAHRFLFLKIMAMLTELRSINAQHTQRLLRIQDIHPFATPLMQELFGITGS
Procedure, shortened: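 HepG2 PXR-Luc reporter line, 5% charcoal-stripped FBS; 5 hr pre-incubation, compound (DMSO) 24 hr at 37 C/5% CO2; ONE-Glo 30 min RT; luminescence read-out.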

[7] = molecular target: Nuclear receptor subfamily 1 group I member 2 (Rattus norvegicus) (UniProt Q9R1A7); experiment: Rat pregnane X receptor (rPXR) activation by small molecules, qHTS assay (AID 1346983); conditions: rPXR luciferase reporter cells, One-Glo luminescence, 24 h; stronger effect = higher value; also: nearly all actives have a fitted effect of over 20% in size
Chain of Nuclear receptor subfamily 1 group I member 2 (Rattus norvegicus) (Q9R1A7 whole entry, looked up): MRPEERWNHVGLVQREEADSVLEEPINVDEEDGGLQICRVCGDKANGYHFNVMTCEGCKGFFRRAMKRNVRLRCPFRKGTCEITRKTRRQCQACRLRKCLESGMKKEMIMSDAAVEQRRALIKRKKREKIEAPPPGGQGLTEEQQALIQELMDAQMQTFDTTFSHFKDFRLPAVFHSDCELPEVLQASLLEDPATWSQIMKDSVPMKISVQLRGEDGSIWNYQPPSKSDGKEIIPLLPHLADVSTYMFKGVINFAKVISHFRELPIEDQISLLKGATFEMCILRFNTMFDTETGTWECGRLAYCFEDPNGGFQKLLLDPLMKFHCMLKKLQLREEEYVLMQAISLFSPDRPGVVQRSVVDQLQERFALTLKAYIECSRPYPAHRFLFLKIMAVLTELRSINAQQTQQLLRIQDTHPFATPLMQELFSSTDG
Procedure, shortened: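 Cell-based rPXR luciferase reporter assay, 2,000 cells per well, rested 5hr at 37 C before compound addition in DMSO, then 24 hr at 37 C. One-Glo reagent was added and luminescence read after 30 min at room temperature.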

[8] = molecular target: Nuclear receptor subfamily 1 group I member 2 (Homo sapiens) (UniProt O75469); experiment: CYP3A4 induction through human pregnane X receptor (PXR) by small molecules, qHTS assay (AID 1346984); also: nearly all actives have a fitted effect of over 40% in size
Procedure, shortened: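 HepG2-derived DPX-2 line carrying PXR plus a CYP3A4-promoter luciferase reporter; cells plated 5 hr, compound-exposed 24 hr at 37C. CYP3A4 activity probed with 3uM (final) Luciferin-IPA for 3hr, then luciferase read after One-Glo.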

[9] = molecular target: Nuclear receptor subfamily 1 group I member 2 (Homo sapiens) (UniProt O75469); experiment: Human pregnane X receptor (PXR) activation by small molecules, qHTS assay (AID 1346985); also: nearly all actives have a fitted effect of over 40% in size
Procedure, shortened: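 DPX-2 cells (HepG2 co-transfected with a PXR response element and a CYP3A4-promoter luciferase construct) were seeded at 2,000 per well, rested 5 hr at 37C, then exposed to DMSO-dissolved compounds for 24 hr. Activation was read as luciferase luminescence.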

[10] = molecular target: Cytochrome P450 2D6 (Homo sapiens) (UniProt P10635); experiment: Cytochrome P450 Family 2 Subfamily D Member 6 (CYP2D6) small molecule antagonists: luciferase reporter qHTS assay (AID 1671196); also: nearly all actives have a fitted effect of over 50% in size; also: potency is read from the fitted curve at half-maximal effect; as to activity change, negative = inhibition: series mostly up to about 120 µM
Chain of Cytochrome P450 2D6 (Homo sapiens) (P10635 whole entry, looked up): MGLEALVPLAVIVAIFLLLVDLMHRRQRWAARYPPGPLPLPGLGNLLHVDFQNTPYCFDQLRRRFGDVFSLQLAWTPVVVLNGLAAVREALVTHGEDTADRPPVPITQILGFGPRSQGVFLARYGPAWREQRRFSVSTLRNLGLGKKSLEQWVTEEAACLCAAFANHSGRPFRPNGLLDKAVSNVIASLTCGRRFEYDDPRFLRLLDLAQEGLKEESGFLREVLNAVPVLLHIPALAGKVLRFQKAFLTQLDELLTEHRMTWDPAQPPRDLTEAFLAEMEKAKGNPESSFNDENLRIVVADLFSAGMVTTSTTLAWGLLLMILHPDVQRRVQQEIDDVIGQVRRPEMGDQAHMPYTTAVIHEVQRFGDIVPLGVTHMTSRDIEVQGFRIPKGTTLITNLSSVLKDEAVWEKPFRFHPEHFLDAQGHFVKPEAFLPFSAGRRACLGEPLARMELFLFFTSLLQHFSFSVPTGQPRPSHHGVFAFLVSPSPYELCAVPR
Procedure, shortened: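 Luminogenic proluciferin substrate, CYP2D6 enzyme; 10 min RT preincubation with compound, NADPH regeneration system added, 1 h RT. Stop/detection reagent, 20 min RT, luminescence read (RLU). Signal proportional to CYP activity.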

[11] = molecular target: Cytochrome P450 2C19 (Homo sapiens) (UniProt P33261); experiment: Cytochrome P450 Family 2 Subfamily C Member 19 (CYP2C19) small molecule antagonists: luciferase reporter qHTS assay (AID 1671197); also: nearly all actives have a fitted effect of over 65% in size; also: potency is read from the fitted curve at half-maximal effect; as to activity change, negative = inhibition: series mostly up to about 120 µM
Chain of Cytochrome P450 2C19 (Homo sapiens) (P33261 whole entry, looked up): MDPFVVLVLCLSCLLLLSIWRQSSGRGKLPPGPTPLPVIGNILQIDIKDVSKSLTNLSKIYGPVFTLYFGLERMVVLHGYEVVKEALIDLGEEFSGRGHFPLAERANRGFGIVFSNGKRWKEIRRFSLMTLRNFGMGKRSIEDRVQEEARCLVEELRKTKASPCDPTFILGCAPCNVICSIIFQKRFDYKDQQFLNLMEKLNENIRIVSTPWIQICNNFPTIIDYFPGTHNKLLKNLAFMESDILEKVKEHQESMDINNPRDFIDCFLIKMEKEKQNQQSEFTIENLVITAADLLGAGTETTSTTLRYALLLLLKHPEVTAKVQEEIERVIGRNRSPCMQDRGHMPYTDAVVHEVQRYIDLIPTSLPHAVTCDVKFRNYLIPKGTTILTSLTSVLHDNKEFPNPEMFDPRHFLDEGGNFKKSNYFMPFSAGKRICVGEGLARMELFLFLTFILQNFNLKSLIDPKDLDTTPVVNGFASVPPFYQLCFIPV
Procedure, shortened: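 CYP2C19 P450-Glo, 1536-well qHTS. Cpd + enzyme/proluciferin substrate 10 min RT; + NADPH regen, 37C 1 h; stop with luciferin detection reagent, 20 min RT, luminescence (RLU). Pos ctrl ketoconazole.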

[12] = molecular target: Cytochrome P450 2C9 (Homo sapiens) (UniProt P11712); experiment: Cytochrome P450 Family 2 Subfamily C Member 9 (CYP2C9) small molecule antagonists: luciferase reporter qHTS assay (AID 1671198); also: nearly all actives have a fitted effect of over 50% in size; also: potency is read from the fitted curve at half-maximal effect; as to activity change, negative = inhibition: series mostly up to about 120 µM
Chain of Cytochrome P450 2C9 (Homo sapiens) (P11712 whole entry, looked up): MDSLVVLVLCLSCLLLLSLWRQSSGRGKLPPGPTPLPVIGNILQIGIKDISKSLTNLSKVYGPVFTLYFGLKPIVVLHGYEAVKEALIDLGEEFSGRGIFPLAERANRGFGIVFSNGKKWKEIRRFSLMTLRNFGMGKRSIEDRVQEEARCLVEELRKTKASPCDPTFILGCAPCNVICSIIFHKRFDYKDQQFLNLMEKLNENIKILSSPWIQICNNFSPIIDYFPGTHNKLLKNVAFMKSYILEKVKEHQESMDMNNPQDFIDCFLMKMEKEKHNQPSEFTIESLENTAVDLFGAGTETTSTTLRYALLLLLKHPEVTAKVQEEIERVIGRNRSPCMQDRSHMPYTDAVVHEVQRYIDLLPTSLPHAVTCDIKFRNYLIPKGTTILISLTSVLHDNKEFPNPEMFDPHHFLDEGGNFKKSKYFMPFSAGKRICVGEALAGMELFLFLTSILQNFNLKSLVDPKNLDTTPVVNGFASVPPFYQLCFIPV
Procedure, shortened: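 CYP2C9 activity was measured with a P450-Glo proluciferin substrate. Enzyme–substrate mix was held with compound for 10 min at room temperature, then NADPH regeneration solution was added for 1 h at 37C. Luciferin product was read as luminescence.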

[13] = molecular target: Voltage-gated inwardly rectifying potassium channel KCNH2 (Homo sapiens) (UniProt Q12809); experiment: Human Ether-a-go-go-Related Gene (hERG) channel small molecule antagonists: fluorescence cell-based qHTS assay (AID 1671200);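 also: hERG-expressing U2OS cells given a thallium stimulus after FluxOR II dye loading; series mostly up to about 77 µM; nearly all actives have a fitted effect of over 50% in size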
Chain of Voltage-gated inwardly rectifying potassium channel KCNH2 (Homo sapiens) (Q12809 whole entry, looked up): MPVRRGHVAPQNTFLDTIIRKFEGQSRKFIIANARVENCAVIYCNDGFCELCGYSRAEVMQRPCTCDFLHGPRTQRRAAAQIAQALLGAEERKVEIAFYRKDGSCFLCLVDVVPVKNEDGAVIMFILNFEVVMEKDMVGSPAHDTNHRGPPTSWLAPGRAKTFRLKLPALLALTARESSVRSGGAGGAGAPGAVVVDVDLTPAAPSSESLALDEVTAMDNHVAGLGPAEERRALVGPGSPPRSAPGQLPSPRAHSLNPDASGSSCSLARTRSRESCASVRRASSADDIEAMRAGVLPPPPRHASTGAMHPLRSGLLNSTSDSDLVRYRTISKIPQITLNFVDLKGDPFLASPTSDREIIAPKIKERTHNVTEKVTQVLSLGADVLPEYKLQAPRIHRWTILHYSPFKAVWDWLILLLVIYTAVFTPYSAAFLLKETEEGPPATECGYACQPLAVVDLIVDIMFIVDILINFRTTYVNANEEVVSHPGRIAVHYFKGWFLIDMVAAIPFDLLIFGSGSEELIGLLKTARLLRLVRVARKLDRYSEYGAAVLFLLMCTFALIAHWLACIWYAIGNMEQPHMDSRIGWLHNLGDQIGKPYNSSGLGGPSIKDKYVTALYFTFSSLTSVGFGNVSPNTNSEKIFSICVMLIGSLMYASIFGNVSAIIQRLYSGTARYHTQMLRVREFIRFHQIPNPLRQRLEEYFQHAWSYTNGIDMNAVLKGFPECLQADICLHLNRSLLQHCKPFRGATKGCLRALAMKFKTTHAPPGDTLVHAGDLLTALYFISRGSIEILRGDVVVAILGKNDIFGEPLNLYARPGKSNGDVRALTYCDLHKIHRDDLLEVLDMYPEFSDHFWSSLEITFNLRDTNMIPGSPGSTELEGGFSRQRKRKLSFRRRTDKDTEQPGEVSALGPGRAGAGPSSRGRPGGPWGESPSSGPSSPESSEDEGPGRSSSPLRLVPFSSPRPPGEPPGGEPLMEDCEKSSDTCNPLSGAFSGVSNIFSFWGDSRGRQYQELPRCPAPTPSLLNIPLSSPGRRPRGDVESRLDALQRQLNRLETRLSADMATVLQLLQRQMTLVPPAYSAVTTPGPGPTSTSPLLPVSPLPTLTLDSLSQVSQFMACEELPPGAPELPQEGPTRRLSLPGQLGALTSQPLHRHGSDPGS
Procedure, shortened: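 U2OS cells expressing the channel were plated at 1000 cells/well, incubated overnight at 37 C, then loaded with FluxOR II thallium-sensitive dye for 1 h at room temperature in the dark, with a further 10 min at room temperature before stimulation.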

[14] = molecular target: Cytochrome P450 3A4 (Homo sapiens) (UniProt P08684); experiment: Cytochrome P450 Family 3 Subfamily A Member 4 (CYP3A4) small molecule antagonists: luciferase reporter qHTS assay (AID 1671201)
Chain of Cytochrome P450 3A4 (Homo sapiens) (P08684 whole entry, looked up): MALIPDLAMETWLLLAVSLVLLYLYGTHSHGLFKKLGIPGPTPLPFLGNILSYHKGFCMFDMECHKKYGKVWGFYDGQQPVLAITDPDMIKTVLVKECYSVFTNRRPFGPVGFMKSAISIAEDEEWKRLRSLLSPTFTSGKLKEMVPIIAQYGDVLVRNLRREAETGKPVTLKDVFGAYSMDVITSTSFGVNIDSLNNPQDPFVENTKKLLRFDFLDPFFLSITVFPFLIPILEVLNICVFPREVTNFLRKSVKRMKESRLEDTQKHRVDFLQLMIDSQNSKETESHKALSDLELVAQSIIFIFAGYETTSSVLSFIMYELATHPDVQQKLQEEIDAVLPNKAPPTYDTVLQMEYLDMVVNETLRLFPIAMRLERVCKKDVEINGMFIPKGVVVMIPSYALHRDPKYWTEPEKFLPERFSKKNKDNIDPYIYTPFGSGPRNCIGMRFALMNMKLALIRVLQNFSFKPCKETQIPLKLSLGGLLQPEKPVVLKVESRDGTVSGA
Procedure, shortened: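 P450-Glo CYP3A4 system with proluciferin substrate; compounds preincubated 10 min RT with enzyme-substrate mix, then NADPH regeneration added for 1 h RT. Detection reagent 20 min, luminescence read as relative luminescence units.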

[15] = molecular target: Cytochrome P450 1A2 (Homo sapiens) (UniProt P05177); experiment: Cytochrome P450 Family 1 Subfamily A Member 2 (CYP1A2) small molecule antagonists: luciferase reporter qHTS assay (AID 1671199); also: nearly all actives have a fitted effect of over 50% in size; also: potency is read from the fitted curve at half-maximal effect; as to activity change, negative = inhibition: series mostly up to about 120 µM
Chain of Cytochrome P450 1A2 (Homo sapiens) (P05177 whole entry, looked up): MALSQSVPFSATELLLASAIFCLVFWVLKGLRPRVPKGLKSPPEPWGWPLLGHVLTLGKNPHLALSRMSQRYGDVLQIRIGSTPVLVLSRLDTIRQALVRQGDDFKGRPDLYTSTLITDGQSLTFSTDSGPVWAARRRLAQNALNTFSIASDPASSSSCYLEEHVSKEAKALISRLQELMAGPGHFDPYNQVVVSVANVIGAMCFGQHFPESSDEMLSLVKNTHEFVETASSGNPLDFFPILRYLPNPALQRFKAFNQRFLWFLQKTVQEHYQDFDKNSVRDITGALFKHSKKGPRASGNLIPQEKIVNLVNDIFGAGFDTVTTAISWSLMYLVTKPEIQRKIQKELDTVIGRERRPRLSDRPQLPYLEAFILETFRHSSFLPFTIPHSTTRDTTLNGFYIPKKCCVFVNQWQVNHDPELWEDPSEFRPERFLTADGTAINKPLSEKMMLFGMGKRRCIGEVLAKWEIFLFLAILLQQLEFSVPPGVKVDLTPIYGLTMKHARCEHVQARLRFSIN
Procedure, shortened: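 Luminescence readout (relative luminescence units) after luciferin detection reagent, 20 min RT. Preceded by 1 h room-temperature CYP1A2 reaction with NADPH regeneration solution following 10 min compound preincubation with enzyme and proluciferin substrate. Furafylline positive control.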
% is scaled to controls: 0 for no effect and ±100 for the full control effect.

CC1(C)OC[C@@H]2O[C@@]3(C(=O)O)OC(C)(C)O[C@H]3[C@@H]2O1
inactive: Potency [1] | Potency [2] | Potency [3] | outcome [4] | Potency [5] | Potency [6] | max activation [7] -1.74% | Potency [8] | outcome [9] | Potency [10] | Potency [11] | Potency [12] | Potency [13] | Potency [14]

N#Cc1ccccc1
inactive: Potency [1] | Potency [2] | Potency [3] | outcome [4] | Potency [5] | Potency [6] | Potency [10] | Potency [11] | Potency [12] | Potency [15] | Potency [13] | Potency [14]

C=C(C)C(=O)OCC(C)C
39.8 µM (active) and inactive: Potency [1]
inactive: outcome [4] | Potency [5] | Potency [10] | Potency [11] | Potency [12] | Potency [15] | Potency [13] | Potency [14]
55.2 µM (active) and inactive: Potency [2]
17.5 µM (active) and inactive: Potency [6]
12.4 µM (active) and inactive: Potency [3]

N[C@H](Cc1c[nH]c2ccccc12)C(=O)O
inactive: Potency [1] | Potency [2] | Potency [3] | outcome [4] | Potency [5] | Potency [6] | max activation [7] -2.63% | outcome [9] | Potency [10] | Potency [11] | Potency [12] | Potency [13] | Potency [14]

CN/C(=C\[N+](=O)[O-])NCCSCc1csc(CN(C)C)n1
inactive: Potency [1] | Potency [2] | Potency [3] | outcome [4] | Potency [5] | Potency [6] | max activation [7] -2.39% | Potency [8] | outcome [9] | Potency [12] | Potency [15] | Potency [13] | Potency [14]
35.6 µM (active) and inactive: Potency [10]

CC(C)(C)c1cc(Cc2cc(C(C)(C)C)c(O)c(C(C)(C)C)c2)cc(C(C)(C)C)c1O
inactive: Potency [1] | Potency [2] | Potency [3] | outcome [4] | Potency [5] | Potency [6] | Potency [10] | Potency [11] | Potency [12] | Potency [13] | Potency [14]
inactive and 71 µM (active): Potency [15]

CC(CCl)OP(=O)(OC(C)CCl)OC(C)CCl (stereo not drawn)
inactive: Potency [1] | Potency [2] | Potency [3] | outcome [4] | Potency [5] | Potency [10] | Potency [13]
active: Potency [6] 36.3 µM | Potency [11] 35.7 µM and 21.1 µM | Potency [12] 40 µM and 59.5 µM | Potency [15] 28.3 µM and 14.9 µM

O=C(O)c1ccc(S(=O)(=O)N(Cl)Cl)cc1
35.8 µM (active) and inactive: Potency [10]
inactive: Potency [1] | Potency [2] | Potency [3] | outcome [4] | Potency [5] | Potency [6] | max activation [7] 4.13% | Potency [8] | outcome [9] | Potency [11] | Potency [12] | Potency [13] | Potency [14]

CCCOC(=O)c1ccccc1
inactive: Potency [1] | Potency [2] | Potency [3] | outcome [4] | Potency [5] | Potency [6] | max activation [7] -6.55% | Potency [8] | outcome [9] | Potency [10] | Potency [11] | Potency [12] | Potency [15] | Potency [13] | Potency [14]

O=C1CCCC1
inactive: Potency [1] | Potency [2] | Potency [3] | outcome [4] | Potency [5] | Potency [6] | Potency [10] | Potency [11] | Potency [12] | Potency [15] | Potency [13] | Potency [14]

CC(=O)Oc1ccc(C)cc1
inactive: Potency [1] | Potency [2] | Potency [3] | outcome [4] | Potency [5] | Potency [6] | max activation [7] -1.62% | Potency [8] | outcome [9] | Potency [10] | Potency [11] | Potency [12] | Potency [13] | Potency [14]

CCCCCCCCCCO
inactive: Potency [1] | Potency [2] | Potency [3] | outcome [4] | Potency [5] | Potency [6] | Potency [10] | Potency [11] | Potency [12] | Potency [13] | Potency [14]
inactive and 31.7 µM (active): Potency [15]

CNC(=O)Oc1ccc2c(c1)[C@]1(C)CCN(C)[C@@H]1N2C
71 µM (active) and inactive: Potency [12]
active: Potency [10] 564 nM and 977 nM
inactive: Potency [1] | Potency [2] | Potency [3] | outcome [4] | Potency [5] | Potency [6] | max activation [7] -1.54% | Potency [8] | outcome [9] | Potency [15] | Potency [13] | Potency [14]
25.2 µM (active) and inactive: Potency [11]

CCOCC(=O)O
active: Potency [10] 32.4 µM and 31.7 µM
inactive: Potency [1] | Potency [2] | Potency [3] | outcome [4] | Potency [5] | Potency [6] | Potency [11] | Potency [12] | Potency [15] | Potency [13] | Potency [14]

C=CCCCCCCCCC(=O)O
active: Potency [12] 39.9 µM
inactive: Potency [1] | Potency [2] | Potency [3] | outcome [4] | Potency [5] | Potency [6] | max activation [7] -1.23% | Potency [8] | outcome [9] | Potency [10] | Potency [11] | Potency [13] | Potency [14]

CCc1ccccc1CC
inactive: Potency [1] | Potency [2] | Potency [3] | outcome [4] | Potency [5] | Potency [6] | Potency [10] | activity change, negative = inhibition [11] 2.36% [at 23.6 µM] | Potency [12] | activity change, negative = inhibition [15] -28.6% [at 23.6 µM] | Potency [13] | Potency [14]

CC(C)(Oc1ccc(CCNC(=O)c2ccc(Cl)cc2)cc1)C(=O)O
active: Potency [12] 28.3 µM and 13.8 µM
inactive: Potency [1] | Potency [2] | Potency [3] | outcome [4] | Potency [5] | Potency [6] | max activation [7] -0.19% | Potency [8] | outcome [9] | Potency [10] | Potency [11] | Potency [15] | Potency [13] | Potency [14]
